# Assay outcomes deposited in PubChem by Sanford-Burnham Center for Chemical Genomics.
# Compounds with a hit are over-represented: about 3.1% of the library has one in this group of screens.
# HIF-2a inh = HIF-2a reporter inhibitors, primary screen, luminescence, 786-0 RCC cells | 786-0 RCC cells HIF-2a reporter, luciferase luminescence, overnight | AID 624352, 2012 | inhibition, % at 18.8 µM | hit rate 0.72% among 360,000;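 active means inhibition of the luminescence signal of 40% or more relative to plate controls, in a single-dose primary screen at 18.75 µM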
# Peg3 prom inh = Peg3 promoter-driven luciferase inhibitors, primary screen, cell-based, HeLa, luciferase luminescence. HeLa PEG-Prom luciferase reporter, overnight. hit rate 1.7% among 360,000. inhibition, % at 20 µM. AID 588405, 2011;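 active means inhibition of at least 50% at 20 µM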
# KKLEB cytotox = cytotoxicity in KKLEB CF airway cells, primary screen, cytotoxicity control for CF NF-kB inhibitor project, cell-based, uHTS, fluorescence assay plates. KKLEB CF airway cells viability, ATPlite luminescence, overnight; stronger effect = lower value; cells stimulated with P. aeruginosa culture filtrate. activity change (cytotoxicity), % at 5 µM. hit rate 0.36% among 360,000;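 active means corrected activity change at or below -50% at 5 µM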
# PPC-1+TRAIL kill = compounds killing PPC-1 cancer cells with TRAIL present, primary screen, TRAIL potentiator project, ATPLite luminescence, uHTS | PPC-1 cells + TRAIL, ATPLite viability luminescence | cell killing (% activity), % at 4 µM or 5 µM | hit rate 0.41% among 220,000 | AID 1443, 2008;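 active means cell killing above 50% in the first pass at 4 µM, then a duplicate retest at 5 µM averaging 50% or more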;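 further: plate controls were cells with TRAIL plus DMSO for no effect and medium-only wells lacking cells for full effect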
# C8 TRAIL sens = viability loss with TRAIL in NB7+C8 cells, primary screen, TRAIL sensitizer project, cell-based, ATPlite luminescence | inhibition (viability loss, TRAIL sensitization), % at 10 µM | hit rate 1% among 360,000 | AID 624354, 2012;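 active means compounds causing at least 50% loss of cell viability in the single-dose screen, relative to plate controls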
# CF NFkB inh = inhibitors of PAF-induced NF-kB signaling, primary screen, cell-based, GFP fluorescence, uHTS; KKLEB NF-kB-GFP reporter, GFP fluorescence overnight; inhibition, % at 5 µM; hit rate 0.86% among 360,000; AID 588850, 2011;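 active means at least 50% inhibition at 5 µM, scaled per plate between neutral and stimulator controls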;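 further: PAF is a Pseudomonas aeruginosa culture filtrate used as stimulus; plate controls were PAF-stimulated DMSO wells for no effect and unstimulated DMSO wells for full effect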
# Mdm2 MdmX conf = retested Mdm2-MdmX interaction blockers, confirmation, cell-based, luminescence, single concentration, set 2. inhibition, % at 8 µM. SaOS-2 split-luciferase Mdm2/MdmX complementation. shares compounds with HIF-2a inh. hit rate 99% among 740;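 active means mean inhibition of the luminescence signal across two replicates at or above 26 percent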
# HIF-2a conf = HIF-2a reporter inhibitor retest, confirmation, luminescence, 786-0 RCC cells; HIF-2a luciferase reporter luminescence, overnight; hit rate 56% among 1,800; inhibition, % at 18.8 µM; shares compounds with HIF-2a inh;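 active means mean inhibition across four replicates of at least 40 percent at the single tested concentration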
# HIF-1a cs = HIF-1a luciferase reporter signal reduction – MiaPaCa-2 cells, single concentration, counter-screen for HIF-2a inhibitor project, confirmation; shares compounds with HIF-2a inh; MiaPaCa-2 HIF-1a luciferase reporter, desferoxamine, overnight; inhibition, % at 18.8 µM; hit rate 72% among 1,800;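 active means mean inhibition of the reporter signal across four replicates at the single tested dose of 50% or more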
# Starred values were filed as active, the others as inactive; / = no result given.
SMILES,HIF-2a inh,Peg3 prom inh,KKLEB cytotox,PPC-1+TRAIL kill,C8 TRAIL sens,CF NFkB inh,HIF-2a conf,HIF-1a cs,others
CC(=O)N(Cc1ccc(F)cc1)C1=C(NCCc2ccccc2)C(=O)c2ccccc2C1=O,91*,103*,-55*,48,89*,86*,/,/,Mdm2 MdmX conf=101*
O=C(Nc1ccc2c(c1)OCCO2)c1cccc(C(=O)Nc2ccc3c(c2)OCCO3)c1,-28,-55,-9,/,16,20,/,/,
CCOc1ccc2nc(C)cc(Nc3ccc4c(c3)OCCO4)c2c1,45*,88*,-1,32,-9,-29,-3,33,
N#Cc1cccc(C=C(C(=O)c2ccccc2)c2ccccc2)c1,41*,/,/,/,3,/,9,6,
CCCCC(=NCCc1c(C)[nH]c2ccc(OC)cc12)C1=C(O)CC(c2ccccc2)CC1=O (configuration not stated),41*,28,0,-9,6,36,23,65*,
COCC(=O)Nc1c(C(=O)Nc2ccc3c(c2)OCO3)oc2ccccc12,-231,-170,12,/,12,-26,/,/,
CC(=O)Oc1ccccc1N(C(C)=O)S(=O)(=O)c1ccc2ccccc2c1,-16,-17,20,-5,1,2,/,/,
CCOc1ncccc1C(=O)NCC(c1ccco1)N1CCCCC1 (configuration not stated),9,-4,-24,/,-6,21,/,/,
O=C(N/C(=C/c1ccc(Cl)cc1)c1nc2ccccc2[nH]1)c1ccco1,-14,-20,-2,12,0,-7,/,/,
C=CCn1cccc(/C=C/C(=O)c2ccc(C(C)(C)C)cc2)c1=S,70*,102*,-52*,26,12,37,61*,105*,
Cc1ccc(NC(=S)/C(C#N)=C2/Nc3ccccc3S2)cc1,68*,30,5,/,11,43,40,56*,
Cn1ncc(Cl)c1C(=O)N1CCC(Cc2ccccc2)CC1,12,1,-18,/,-6,22,/,/,
COc1ccc(C)cc1S(=O)(=O)N(C)CC(=O)N1CCN(C)CC1,-3,-6,7,16,-6,-9,/,/,
CC(C)(C)c1ccc(C(=O)NCCOc2ccccc2F)cc1,41*,67*,-1,/,19,13,61*,73*,
NCc1csc(NC(=O)Nc2cccc(C(F)(F)F)c2)n1,6,-2,-2,/,-6,31,/,/,
COc1ccc(Cn2cc(CN3CC(N4CC=CC4)CS3(=O)=O)nn2)cc1 (configuration not stated),-16,/,/,/,-4,/,/,/,
NC(Cc1ccc(C(F)(F)F)cc1)c1csc(Nc2ccc(C(=O)NCCCO)cn2)n1 (configuration not stated),17,43,-3,/,8,2,/,/,
Cc1cccc(Cn2ncc(Cl)c(Cl)c2=O)c1,13,44,11,10,54*,23,/,/,Mdm2 MdmX conf=103*
CCNC(=O)N(C)c1c(CC)nc2ccc(C(=O)Nc3cccc(OCC(=O)N(C)C)c3)cn12,6,7,0,/,2,-2,/,/,
N#CC1=C(c2ccccc2)/C(=C/c2ccccc2)OC1=O,89*,104*,-7,-6,48,42,4,106*,
CC(C)(CNS(=O)(=O)c1ccc2ccccc2c1)N1CCOCC1,-3,-3,0,/,0,31,/,/,
